# In all, about 350,000 compounds went through this assay and about 1,300 (0.37%) were called active. The list comes from a sample in which actives are over-represented; it also holds similar structures and randomly drawn compounds. A number with no mark means an inactive call.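 The calls were made as follows: active = mean added fluorescence quench of at least 8% versus neutral control, with both replicates also reaching 8%; inconclusive = only one of the mean or replicate conditions met; inactive = mean below 8% and not both replicates reaching 8%.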
# Assay: F508del CFTR correction, initial screen, CFBE line, single point (AID 720511);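 also: cells transiently co-express mutant CFTR-F508del with the halide-sensitive YFP; corrector assay measuring rescue of mutant channel to the surface after 24 h compound exposure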
# Conditions: CFBE cells, YFP halide quenching, at 7.58 µM, active compounds read high, % fluorescence drop versus neutral controls, stimulated with forskolin plus potentiator P3
row,Structure (SMILES),activity (quench increase)
1,CNC(=O)c1cccc2nc3ccccc3nc12,-0.402%
2,O=C(NCCC1CCCCN1S(=O)(=O)c1cccs1)C(=O)Nc1ccc(F)cc1F (centres undefined),8.8% (active)
3,COc1ccc(NC(=O)C2(C)Cc3c(-c4ccc(C(N)=O)cc4)ccnc3O2)cc1 (centres undefined),-0.667%
4,Cc1cccc(C(=O)OCC(=O)NC(C)C2CC3CCC2C3)c1O (centres undefined),25.6% (active)
5,C[C@@H]1CN([C@@H](C)CO)C(=O)c2cc(NS(C)(=O)=O)ccc2O[C@@H]1CN(C)C(=O)Nc1ccc(F)cc1,-3.43%
6,COc1ccc2c3c([nH]c2c1)[C@H](CO)N(C(=O)c1ccccc1)CC31CN(C(=O)Nc2cccc(F)c2)C1,0.989%
7,O=C(NCC1COc2ccccc2O1)C1(c2ccccc2)CCCC1 (centres undefined),1.14%
8,C[C@H]1CN([C@@H](C)CO)C(=O)c2cccc(NS(=O)(=O)c3cccs3)c2O[C@H]1CN(C)Cc1ccc(C(=O)Nc2ccccc2N)cc1,0.531%
9,O=C(C1CCC1)N1CC(=O)N2[C@H](C1)[C@@H](c1ccc(-c3ccccc3F)cc1)[C@@H]2CO,1.31%
10,O=C1CN(S(=O)(=O)Cc2ccccc2)C[C@@H]2[C@@H](c3ccc(C#Cc4ccccc4)cc3)[C@@H](CO)N12,7.93%
11,COc1ccc(NC(=O)C2Cc3c(-c4ccc(Cl)cc4)ccnc3O2)cc1 (centres undefined),-2.37%
12,CC1CCCCN1CCCNc1ccc(C(CC(N)=O)NC(=O)c2ccccc2)cc1[N+](=O)[O-] (centres undefined),-1.78%
13,CO[C@@H]1CC[C@@H]2CCOc3c(C#N)cccc3C(=O)N(C)C[C@H](C)C(=O)N(C)C[C@H]1O2,1.86%
14,Cc1cc(C)c(/C=C2\C(=O)Nc3ccccc32)[nH]1,10.3% (active)
15,Cc1cccc(S(=O)(=O)N2C[C@@H]3[C@H](c4ccccc42)[C@H](CO)N3CC2CCOCC2)c1,-1%
16,Cc1c(CCC(=O)O)c(=O)oc2cc(OCc3ccc(Br)cc3)ccc12,0.947%
17,O=C(NCCC1CCCCN1S(=O)(=O)c1ccc(F)cc1)C(=O)NC1CC1 (centres undefined),3.1%
18,COc1ccc(NC(=O)C2(C)Cc3c(-c4cccc(NC(C)=O)c4)ccnc3O2)cc1OC (centres undefined),-0.498%
19,C[C@@H]1CN([C@H](C)CO)C(=O)c2cccc(NC(=O)Nc3cccc4ccccc34)c2O[C@@H]1CN(C)C(=O)Nc1ccc(F)cc1,1.61%
20,CO[C@@H]1CN(C)C(=O)c2ccc(NS(=O)(=O)c3cccc(Cl)c3)cc2OC[C@H](C)NC[C@H]1C,-1.91%
21,CC(C)NC(=O)N(C)C[C@H]1Oc2ccc(NC(=O)Cn3cnnn3)cc2CC(=O)N([C@H](C)CO)C[C@H]1C,-1.17%
22,NS(=O)(=O)c1cc(Cl)c(Cl)c(S(N)(=O)=O)c1,9.04% (active)
23,CC(C)Cc1ccc(-c2cc3nc(NCc4cccc(Cl)c4)ccn3n2)cc1,8.67% (active)

row,Structure (SMILES),activity (quench increase)
1,COc1ccc(/C=C2\CCc3ccccc3C2=O)c(OC)c1OC,-2.36%
2,COc1ccc2c(C)c(CCC(=O)NC3CC3)c(=O)oc2c1C,2.05%
3,COc1cccc(-c2ccc3c(c2)[C@H]2[C@H](CCN2C(=O)c2ccc(F)cc2)[C@@H](CO)N3)c1,1.42%
4,CCOC(=O)c1c(NC(=O)CN2C(=O)NC3(CCC(C)CC3)C2=O)sc(C)c1CC (centres undefined),8.23% (active)
5,CCOC(=O)Cc1ncccc1C(=O)Nc1ccc(OC(F)(F)F)cc1,-3.45%
6,CCCNC(=O)[C@@H]1[C@@H](CO)[C@@H]2Cn3c(ccc(/C=C/c4ccccc4)c3=O)[C@H]1N2CCC,3.14%
7,Cc1ccc(S(=O)(=O)Nc2cccc3c2O[C@@H](CN(C)S(=O)(=O)c2ccc(C)cc2)[C@H](C)CN([C@@H](C)CO)C3=O)cc1,-1.75%
8,CCC(=O)c1ccc(OCC(=O)OCC(=O)N2CCc3ccccc3C2)cc1,33.2% (active)
9,COc1cccc(S(=O)(=O)N[C@H]2C=C[C@@H](CC(=O)NCc3ccc(F)cc3)O[C@@H]2CO)c1,-1.9%
10,CCOC(=O)c1c(NC(=O)C2CC=CCC2C(=O)O)sc(C)c1CC (centres undefined),0.585%
11,CCC(=O)N1C[C@@H](C)[C@@H](OC)CN(C)C(=O)c2ccc(NC(=O)Nc3ccccc3)cc2OC[C@H]1C,-0.0305%
12,C[C@@H]1CCCCO[C@@H](CN(C)Cc2ccncc2)[C@H](C)CN([C@@H](C)CO)C(=O)c2cc(N(C)C)ccc2O1,-0.227%
13,CC(=O)Nc1ccc2nc(NC(=O)CS(=O)(=O)c3ccc(F)cc3)sc2c1,0.717%
14,COc1cc(OC)cc(C(=O)N[C@H](C(=O)Nc2nc3ccccc3[nH]2)C(C)C)c1,13.5% (active)
15,COc1ccc2c3c(n(C)c2c1)[C@@H](CO)N(Cc1ccncc1)CC31CN(C(=O)Nc2cccc(F)c2)C1,-1.9%
16,COc1ccccc1-n1c(CNC(=O)c2ccccc2)nnc1SCC(=O)Nc1nnc(C)s1,2.1%
17,O=S(=O)(NC1CC1)c1ccc(Cl)cc1,0.433%
18,COc1ccc(NC(=O)C2(C)Cc3c(-c4cccc(NC(C)=O)c4)ccnc3O2)cc1 (centres undefined),9.41% (active)
19,CCNC(=O)C[C@@H]1CC[C@@H](NC(=O)NC2CCCCC2)[C@H](CO)O1,3.72%
20,C[C@H]1CCCCO[C@@H](CN(C)Cc2ccccc2)[C@@H](C)CN([C@@H](C)CO)C(=O)c2cc(NC(=O)CCCN(C)C)ccc2O1,-1.18%
21,CNC(=O)C[C@@H]1CC[C@@H]2[C@@H](COc3ccc(NC(=O)c4ccc5c(c4)OCO5)cc3C(=O)N2C)O1,0.442%
22,O=C(C[C@H]1CC[C@H]2[C@@H](COC[C@@H](O)CN2C(=O)c2ccc3c(c2)OCO3)O1)NC1Cc2ccccc2C1,3.06%
